This is part of a sample that, as a whole, favours compounds with a hit. Of some 79,000 tested, about 15% had one in any assay. A number with no mark means an inactive call. No stated cut-off is given here; in the data, active means growth inhibition above about 70%; inactive means the rest.
assay: NCI Yeast Anticancer Drug Screen. Data for the rad50 strain (AID 155);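 further: 0% = growth of vehicle-only cultures of the same strain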; details: S. cerevisiae rad50 strain growth inhibition; at 50.0 µM; active compounds read high
Outline: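 Vehicle-treated cultures provide the reference for the growth inhibition reported for compound-exposed, repair-deficient yeast.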

Compound | growth inhibition
Cc1ccc(S(=O)(=O)C23N=NC(C)(C)C2C2CCC3C2)cc1 (stereo not drawn) | -8.4%
Cc1cc(=O)oc2c(-c3ccccc3)nnc(Cl)c12 | 21.4%
O=C1CCC2(c3ccccc3)Nc3ncccc3N12 (stereo not drawn) | 33%
CCOc1nc(C)cc(C(=O)OC)c1C#N | 18.4%
CC(=O)Nc1ccc(/C=N/Nc2c3ccccc3nc3ccccc23)cc1 | -3.3%
COc1c2c(cc3c1[C@@H]1Oc4c(ccc(O)c4CC=C(C)C)[C@@H]1CO3)OC(C)(C)C=C2 | 45.5%
C=CS(=O)(=O)CCCCCCCCCCCCCC | 28.1%
Cc1nc(N)c2c(n1)C(Cc1ccccc1)N(C(=O)c1ccccc1)C2 (stereo not drawn) | -5.6%
CC(=O)Oc1c(C)cc2c(c1C)C(C)CN2C(C)=O (stereo not drawn) | 3.95%
Cc1c(N(C)C)ccc2c(=O)c3cccc(CC(=O)O)c3oc12 | 20%
COc1cc2c(cc1OC)C(c1ccccc1CCCCl)=NCC2 | 6.4%
CC1(C2(C)SCCS2)SCCS1 | 11.2%
ON=C1CCN(c2ccccc2)CC1 | 10.3%
N/N=C(\c1ccccc1)C(Nc1ccccc1)c1ccccc1 (stereo not drawn) | 11.2%
CCC(O)C(CC)[N+](=O)[O-] (stereo not drawn) | -4.45%
CCCCCCCCCCCCOc1ccc(Sc2ccc([N+](=O)[O-])cc2)cc1 | 30.2%
CC(C(=O)c1ccncc1)c1ccccn1 (stereo not drawn) | 1.85%
Cc1cccc(N2CCN(S(C)(=O)=O)CC2)c1 | 16.6%
